The whole screen tested about 52,000 compounds, of which about 4,300 (8.3%) were called active. Only a selection was taken, and actives are over-represented in it overall. Unmarked numbers belong to inactive results. No stated cut-off is given here; in the data, active means survival mostly below about 52% (no sharp cut-off); inactive means mostly above about 56%.

This assay concerns DeltatarO mutant. Briefly: S. aureus survival, RN4220 and DeltatarO strains – OD600, teichoic acid synthesis inhibitors, primary screen (AID 463173). Conditions: S. aureus RN4220 wild type/DeltatarO growth, OD600, 18 h, stronger effect = lower value, screened at 18.75 µg/mL (by protocol).
With `COc1ccc(-n2ccnc(NCc3ccccc3Cl)c2=O)cc1OC`, the survival is 81%.

Regarding `CC1(C)Oc2ccc3ccc(=O)oc3c2-c2cn[nH]c21`, the survival is 69%.

Turning to `CCN1CCc2nc3sc(C(=O)Nc4ccccc4OC(F)(F)F)c(N)c3cc2C1`, the survival is 44% (active).

`COc1ccc(N2CC(NC(=O)Cc3cccs3)CC2=O)cc1OC` (stereo unspecified): the survival is 94%.

`Cc1ccc(CSc2nnc(-n3c(=O)c(C#N)cc4c(=O)n5cccc(C)c5nc43)s2)cc1`: the survival is 101%.

As to `COC(=O)c1cccc(NC(=O)C2CCN(S(=O)(=O)Cc3ccccc3)CC2)c1C`, the survival is 77%.

Turning to `COc1ccc(S(=O)(=O)NCC(c2ccc(N(C)C)cc2)N2CCc3ccccc32)cc1` (stereo unspecified), the survival was 78%.

For `O=C1OC(C(=O)Nc2cc(C(F)(F)F)ccc2Cl)Cc2ccccc21` (stereo unspecified), the survival is 56% (active).

Regarding `CCOC(=O)c1cc2c(=O)n3ccccc3nc2n(Cc2ccco2)c1=NC(=O)c1cc(C)cc(C)c1`, the survival is 29% (active).

In the case of `Cc1ccc(-c2nc(C(=O)NCc3ccc(Cl)cc3)c3n2CCCCC3)cc1`, the survival is 56%.

As for `COc1ccc2oc(-c3cccc(F)c3)cc(=O)c2c1`, the survival was 99%.

On to `CCOc1ccc(CNC(=O)Cn2c(=O)c3cccn3c3ccccc32)cc1`, for which the survival is 60%.

`CCOc1ccccc1NC(=O)N1CCN(S(=O)(=O)c2ccc3c(ccn3C)c2)CC1`: the survival was 76%.

On to `COC(=O)C1=C(C)NC(=O)CC1c1ccccc1` (stereo unspecified), for which the survival is 105%.

As for `CCc1ccccc1NC(=O)N1CC(C)Sc2ccccc21` (stereo unspecified), the survival is 77%.

For the molecule `O=C(CCn1c(=O)c2cccn2c2cccnc21)N1CCN(c2ccccc2)CC1`, the survival was 102%.

Turning to `COc1ccc(OC)c(NC(=O)CSC2=Nc3ccccc3C3=NC(CC(=O)NCc4ccc5c(c4)OCO5)C(=O)N23)c1` (stereo unspecified), the survival was 80%.

Take `Cc1ccc(-n2nc(CO)c(C(=O)NCCO)n2)cc1`: the survival was 82%.

For `Cc1cccc(C(=O)Nc2ccc3oc(-c4ccncc4)nc3c2)c1`, the survival is 62%.

On to `Cc1ccc(-c2nnc(SCc3ccccc3C)o2)cc1`, for which the survival is -5% (active).

Regarding `Cc1c(Cl)cccc1NC(=O)c1ccc2snnc2c1`, the survival is 126%.

For `Cn1nc(C(=O)N2CCN(c3ccccc3F)CC2)c2c1-c1ccccc1S(=O)(=O)C2`, the survival was 60%.

For the molecule `CCCCOC(=O)c1cccc(NC(=O)c2cc3ccccc3o2)c1`, the survival was 1% (active).

Consider `O=C(COc1ccc(Cl)cc1Cl)Nc1cccc2cccnc12`, for which the survival was 79%.

For the molecule `Cc1cc(C)cc(NC(=O)CCS(=O)(=O)c2ccc3nc(C)sc3c2)c1`, the survival was 50%.

Regarding `Cc1nc2nc(NC(=O)C(C)C)[nH]n2c(=O)c1Cc1ccccc1`, the survival is 98%.

In the case of `Cc1ccccc1-c1nn2c(=O)cc(CN3CCN(C(=O)c4ccccc4Br)CC3)nc2s1`, the survival was 116%.

In the case of `O=C(NCCc1ccccc1)c1ccc(Cn2c(=O)c3cccn3c3cccnc32)cc1`, the survival was 51%.

On to `COc1cccc(-c2nc(S(=O)(=O)c3ccc(C)cc3)c(N3CCCCCC3)o2)c1`, for which the survival was 55%.

For `Clc1ccc(-c2nc3ncccn3c2Nc2ccc3c(c2)OCCO3)cc1`, the survival is 89%.

For the molecule `Cc1cccc(C(=O)Nc2ccc(S(=O)(=O)N3CCC(c4nc5ccccc5s4)CC3)cc2)c1`, the survival is 40% (active).

As to `COc1ccc(Cn2c(SCC(=O)N3CCN(c4ccc(F)cc4)CC3)nc3ccccc32)cc1`, the survival was 47% (active).

Take `O=S(=O)(c1ccccc1)n1nc(-c2ccco2)nc1NCc1ccccc1`: the survival was 71%.

For the molecule `O=C(Nc1ccc2nc(SCC(=O)N3CCCC3)sc2c1)c1cccc(Cl)c1`, the survival is 52%.

Consider `Cc1cccc(Cn2c(COc3ccccc3)nc3ccccc32)c1`, for which the survival was -2% (active).

In the case of `CNS(=O)(=O)c1cn(CC(=O)Nc2ccc(C)cc2C)cc1S(=O)(=O)NC`, the survival was 117%.

Turning to `CC(C)c1ccccc1NC(=O)CN(c1ccccc1)S(=O)(=O)N(C)C`, the survival was 81%.

On to `COc1ccc(-c2cc(-c3ccccc3)nc(SCC(=O)Nc3ccccc3C)c2C#N)cc1`, for which the survival was 56% (active).

For `CC(=O)c1ccc(NC(=O)CCn2nc(C)c(S(=O)(=O)N3CCC(C)CC3)c2C)cc1`, the survival was -5% (active).

As to `CCCOc1ccc(-c2nonc2NC(=O)c2ccco2)cc1OCCC`, the survival is 111%.

On to `COC(=O)Cn1nc(C)c2c(C)n(-c3ccccc3)nc2c1=O`, for which the survival was 90%.

Regarding `Cc1cc(C)c2c(CC(=O)N(Cc3ccc(N(C)C)cc3)Cc3ccco3)coc2c1`, the survival is 42% (active).

For `Cc1cccc(-c2nc(SCC(=O)Nc3ccc4c(c3)OCCO4)c(-c3ccccc3)[nH]2)c1`, the survival is 58%.

Take `COc1ccc2nc(N(Cc3cccnc3)C(=O)c3ccc(Cl)cc3)sc2c1`: the survival was 89%.

In the case of `COc1ccc(-c2nc3sc(CCNS(=O)(=O)c4ccccc4)c(C)n3n2)cc1`, the survival was 64%.

As to `COc1ccccc1NC(=O)CN1C(=O)c2cccc3cccc1c23`, the survival is 62%.

In the case of `O=C(NCc1ccco1)C1C2C3CCC(C3)C12` (stereo unspecified), the survival was 77%.

Regarding `Cc1csc2nc(-c3cccc(NC(=O)c4ccccc4F)c3)cn12`, the survival was 126%.

On to `COC(=O)c1ccc(CSc2nc3ccncc3n2Cc2ccc(F)cc2)cc1`, for which the survival was 93%.

Regarding `CCOc1ccc(-n2c(=O)c3c(C)c(C)sc3n(Cc3ccccc3C)c2=O)cc1`, the survival is 85%.

As to `CCOc1cccc(NC(=O)C2CC(=O)N(C)C(=Nc3cccc(OC)c3)S2)c1` (stereo unspecified), the survival was 82%.

In the case of `CCOc1ccc(-c2cn3c(n2)sc2cc(C(=O)NCCCc4ccccc4)ccc23)cc1`, the survival is 72%.

In the case of `Cc1ccc(C)c(NC(=O)C(=O)NCC(c2cccnc2)N2CCN(c3ccc(F)cc3)CC2)c1` (stereo unspecified), the survival was 15% (active).

`Cc1ccc2nc(-c3ccc(NC(=O)C(F)(F)F)cc3)sc2c1`: the survival was 98%.

As to `COc1ccc(NC(=O)c2ccco2)cc1NC(=O)COc1ccc(C)cc1C`, the survival was 56%.

Take `CN(Cc1ccccc1)C(=O)C1CCN(S(C)(=O)=O)CC1`: the survival was 80%.

Regarding `O=C(CSc1oc(-c2ccco2)nc1S(=O)(=O)c1ccc(Br)cc1)c1ccccc1`, the survival is 47% (active).

For the molecule `C=CCn1c(SCc2cccnc2)nnc1-c1ccncc1`, the survival was 88%.

`COc1cccc(CCNC(=O)c2c(O)nc3cc(C)ccn3c2=O)c1`: the survival is 82%.

For the molecule `CCc1ccc(CNC(=O)c2nn(-c3ccc(OC)c(Cl)c3)c(=O)c3c2c2ccccc2n3C)cc1`, the survival was 104%.

`CCNC(=S)N1CCC(C(=O)c2ccc(Cl)cc2)CC1`: the survival was 84%.

As for `Cc1ccc(C)c(N2CCN(C(c3ccccc3)c3nnc(-c4ccccc4F)o3)CC2)c1` (stereo unspecified), the survival is 61%.

Turning to `Cc1cccc(CNC(=O)CCCn2c(=O)c3cccn3c3ccc(F)cc32)c1`, the survival is 79%.

As to `Cc1noc(-c2ccc(N(C)Cc3ccccc3)c([N+](=O)[O-])c2)n1`, the survival was 75%.

Take `COc1ccc(S(=O)(=O)N2CCN(Cc3nc4ccc(C)cc4o3)CC2)cc1OC`: the survival is 84%.

Consider `FC(F)(F)c1cccc(N2CCN(c3ncnc4c3nc3n4CCCC3)CC2)c1`, for which the survival was 95%.

On to `COc1cccc(CNC(=O)CCC(=O)N2CC3CCCN3c3ccccc32)c1` (stereo unspecified), for which the survival was 66%.

As to `Cc1cc(-c2ccc(C)c(S(=O)(=O)NCc3cccs3)c2)on1`, the survival was 72%.

Regarding `COc1ccccc1C(=O)Nc1ccc(OCc2cc(=O)n3cc(C)sc3n2)cc1`, the survival is 130%.

Regarding `O=C(NCCc1csc2nc(-c3ccc(F)cc3)nn12)c1cccc(C(F)(F)F)c1`, the survival is 78%.

For the molecule `CCc1ccc(C2c3c(oc4ccc(F)cc4c3=O)C(=O)N2CCc2ccc(OC)cc2)cc1` (stereo unspecified), the survival was 94%.

As for `COc1ccc(NC(=O)C2=CC(c3cccs3)=NS(=O)(=O)N2C)cc1`, the survival is 94%.

Take `CCc1ccc2occ(CC(=O)Nc3ccc(OC)c(Cl)c3)c2c1`: the survival is 88%.

On to `CCn1c2ccccc2c2cc(NC(=O)COc3ccc(C)cc3C)ccc21`, for which the survival is -5% (active).

Turning to `Cc1ccc(NC(=O)Cn2c(=O)n(CC(=O)NCCc3ccccc3)c(=O)c3ccccc32)cc1C`, the survival is 67%.

Turning to `CCn1c(=O)c2cc(C(=O)N(CCCOC(C)C)Cc3ccco3)sc2c2ccccc21`, the survival is 8% (active).

Turning to `COc1ccccc1N1CCN(C(=O)Cc2c(C(=O)O)c(C)cn2C)CC1`, the survival was -5% (active).

As to `Cc1ccc(CNC(=O)C2COc3ccccc3C2)cc1` (stereo unspecified), the survival is 117%.

Regarding `CCCC(=O)Nc1nnc(SCc2cc(=O)n3ccccc3n2)s1`, the survival is 87%.

In the case of `CC(=O)Nc1ccc(NC(=O)CSc2nc3ccccc3nc2N2CCCCC2)cc1`, the survival was 57%.

With `CCOC(=O)c1c(-c2ccccc2)csc1NC(=O)c1cc(-c2ccc(F)cc2)on1`, the survival is 66%.

Turning to `CC(=O)c1ccc(NC(=O)c2cc3c(=O)oc4ccc(C)cc4c3s2)cc1`, the survival was 106%.

Consider `Cc1oc(-c2ccccc2F)nc1CS(=O)CC(=O)NC(C)C` (stereo unspecified), for which the survival is 89%.

With `COc1ccc(S(=O)(=O)N2CCC(C(=O)Nc3ccc(Oc4ccccc4)cc3)CC2)cc1`, the survival was 72%.

Turning to `CC(=O)Nc1ccccc1-c1nc2ccccc2n(CC(=O)c2ccc(C)c(C)c2)c1=O`, the survival is 104%.

Take `O=S(=O)(NCCc1csc2nc(-c3ccccc3)nn12)c1ccc(Cl)s1`: the survival was 86%.

Take `CCN1CCN(c2csc3ccc(C)cc3c2=O)CC1`: the survival is 74%.

For `O=C(O)CCSc1nnnn1-c1ccccc1`, the survival is 73%.

With `COc1ccc(-n2nc(C)c3c(C(F)(F)F)cc(-c4cccnc4)nc32)cc1`, the survival was 56%.

On to `Cc1ccccc1CN1c2ccccc2-c2nc(SCC(=O)Nc3cc(F)ccc3F)ncc2S1(=O)=O`, for which the survival is 89%.

For the molecule `Cc1ccc(NC(=O)CCC(=O)N2Cc3ccccc3Oc3ncccc32)c(C)c1`, the survival is 99%.

Take `O=C(Nc1ccc2nc(SCC(=O)N3CCOCC3)sc2c1)c1ccc(Br)cc1`: the survival was 83%.

Consider `COc1ccc(S(=O)(=O)N2CCC(C(=O)NC(C)c3ccccc3)CC2)cc1` (stereo unspecified), for which the survival is 79%.

`COc1ccc(NC(=O)CN2CCC(n3c(C)nc4cc(F)ccc43)CC2)c(OC)c1`: the survival is 104%.

As for `Cc1ccc(-c2nnc(SCc3cccc(C#N)c3)o2)cc1`, the survival was 62%.

As to `Cc1ccc(CN2C(=O)CN(C3CCC(C)CC3)C(=O)C2c2ccc(F)cc2)cc1` (stereo unspecified), the survival was 91%.

Consider `CCCCN(CC)CCNC(=O)Cn1cnc2sc(C)c(S(=O)(=O)N3CCC(C)CC3)c2c1=O`, for which the survival was 69%.

On to `COc1ccc(N2CCN(C(=O)c3c(C)nn(-c4ccc(F)cc4)c3-n3cccc3)CC2)cc1`, for which the survival is 69%.

Turning to `CCCCc1nn2c(=O)cc(COC(=O)c3ccccc3C)nc2s1`, the survival was 83%.

`Cc1ccc(-c2nc(N3CCCC(C)C3)c3ccccc3n2)cc1` (stereo unspecified): the survival was -2% (active).

Take `Cc1ccc(C)c(S(=O)(=O)c2cnc(SCC(=O)Nc3ccc(F)cc3F)[nH]c2=O)c1`: the survival was 43% (active).

For the origin of these results see PubChem BioAssay AID463173 (ICCB-Longwood Screening Facility, Harvard Medical School, 2010).
